Reference: the supplement of paper PMC10849652
Of roughly 7,900 targets only a part is listed; those with a hit were picked by preference. About 0.6% of all pairs of compound and target were hits.

Columns and labels:
Test in all cases: log2 fold change, soluble protein after heating vs DMSO (PISA); higher = thermal stabilisation; K562 cells, 10 uM, 30 min; active = over 0.2 and 3.5 SD of the protein, either way, in both replicates (recomputed)
[1] = compound: CN1CCN(CCOc2cc(OC3CCOCC3)c3c(Nc4c(Cl)ccc5c4OCO5)ncnc3c2)CC1 [saracatinib]
In short: (§1)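 K562 cells at 2×10^6 cells/mL were exposed to 10 μM compound for 30 min, then aliquots were heated for 3 min across 48°C-58°C, pooled, and extracted in PBS containing 0.5% NP-40 at 4°C. The supernatant after 21,000xg for 90 min was taken as soluble protein and measured by TMTpro 16plex LC-MS/MS with channel sums equalised. Thermal stability is reported relative to control samples, with values from duplicates. Fold changes are given on a log2 scale.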

[2] = compound: CN1CCN(c2nc(C3=C(c4c[nH]c5ccccc45)C(=O)NC3=O)c3ccccc3n2)CC1 [sotrastaurin]
In short: as §1

[3] = compound: CN1CC[C@H](c2c(O)cc(O)c3c(=O)cc(-c4ccccc4Cl)oc23)[C@H](O)C1 [alvocidib]
In short: as §1

[4] = compound: CN1CCc2c(c3ccccc3n2Cc2ccc(C(=O)NO)cc2)C1 [Tubastatin A]
In short: as §1

[5] = compound: CNC(=O)C1=CC=CC=C1NC2=NC(=NC=C2Cl)NC3=C(C=C(C=C3)N4CCOCC4)OC
In short: as §1

[6] = compound: CNC(=O)c1ccc(Nc2ncc(C(F)(F)F)c(NCc3nccnc3N(C)S(C)(=O)=O)n2)cc1 [defactinib]
In short: as §1

[7] = compound: CNCc1ccc(-c2[nH]c3cc(F)cc4c3c2CCNC4=O)cc1 [rucaparib]
In short: as §1

[8] = compound: CNc1nc(-c2ccc3c(N)n[nH]c3c2)cc(N2C[C@@H](C(=O)NC3CCCCC3)CC[C@H]2C)n1
In short: as §1

[9] = compound: COC(=O)N[C@@H](C)CNc1nccc(-c2cn(C(C)C)nc2-c2cc(Cl)cc(NS(C)(=O)=O)c2F)n1 [encorafenib]
In short: as §1

[10] = compound: COC(=O)[C@H](CCSC)NC(=O)C1=C(C=C(C=C1)NC[C@H](CS)N)C2=CC=CC=C2
In short: as §1

[11] = compound: COC1=CC=C(C=C1)CN2C=CC3=C2C=C(C=C3)C(=O)NO
In short: as §1

[12] = compound: CON(C)C(=O)N1N=C(c2cc(F)ccc2F)S[C@@]1(CCCN)c1ccccc1 [filanesib]
In short: as §1

[13] = compound: CO[C@H]1C[C@@H]2CC[C@@H](C)[C@@](O)(O2)C(=O)C(=O)N2CCCC[C@H]2C(=O)O[C@H]([C@H](C)C[C@@H]2CC[C@H](n3cnnn3)[C@H](OC)C2)CC(=O)[C@H](C)/C=C(\C)[C@@H](O)[C@@H](OC)C(=O)[C@H](C)C[C@H](C)/C=C/C=C/C=C/1C [zotarolimus]
In short: as §1

[14] = compound: COc1cc(C(=O)O)ccc1NC(=O)[C@@H]1N[C@@H](CC(C)(C)C)[C@](C#N)(c2ccc(Cl)cc2F)[C@H]1c1cccc(Cl)c1F [idasanutlin]
In short: as §1

[15] = compound: COc1cc(Nc2ncc3c(n2)-c2ccc(Cl)cc2C(c2c(F)cccc2OC)=NC3)ccc1C(=O)O [alisertib]
In short: as §1

[16] = compound: COc1cc2nc(-c3cc(F)ccc3O)nc(N[C@@H]3CNC[C@H]3C(C)(C)O)c2cc1OC
In short: as §1

[17] = compound: COc1cc2ncnc(Nc3ccc(F)c(Cl)c3)c2cc1OCCCN1CCOCC1 [gefitinib]
In short: as §1

[18] = compound: COc1cccc2cc(-c3nc([C@H]4CC[C@H](C(=O)O)CC4)n4ncnc(N)c34)[nH]c12
In short: as §1

[19] = compound: CS(=O)(=O)CCNCc1ccc(-c2ccc3ncnc(Nc4ccc(OCc5cccc(F)c5)c(Cl)c4)c3c2)o1 [lapatinib]
In short: as §1

[20] = compound: CS(=O)(=O)N1CCN(Cc2cc3nc(-c4cccc5[nH]ncc45)nc(N4CCOCC4)c3s2)CC1 [pictilisib]
In short: as §1

Measured: log2 fold change

DNAJB12 (UniProt Q9NXW2)
Sequence of UniProt Q9NXW2 (Q9NXW2 whole entry, looked up): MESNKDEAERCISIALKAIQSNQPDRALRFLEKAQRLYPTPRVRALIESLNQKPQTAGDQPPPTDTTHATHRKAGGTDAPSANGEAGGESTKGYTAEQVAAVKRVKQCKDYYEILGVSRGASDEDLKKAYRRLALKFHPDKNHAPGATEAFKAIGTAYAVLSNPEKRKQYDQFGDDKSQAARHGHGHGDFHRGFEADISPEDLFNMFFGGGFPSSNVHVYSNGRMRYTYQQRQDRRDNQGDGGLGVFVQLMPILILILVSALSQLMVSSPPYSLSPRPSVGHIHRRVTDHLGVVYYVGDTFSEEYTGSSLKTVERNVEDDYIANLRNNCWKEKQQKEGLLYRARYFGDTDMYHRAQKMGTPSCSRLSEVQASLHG
inactive: [1] 0.022 | [2] 0.068 | [3] -0.006 | [4] -0.006 | [5] 0.024 | [6] -0.03 | [7] 0.079 | [8] -0.011 | [9] -0.018 | [10] -0.021 | [11] 0.023 | [12] -0.024 | [13] -0.06 | [14] -0.006 | [15] -0.081 | [16] 0.023 | [17] 0.029 | [18] 0.006 | [19] -0.033 | [20] -0.051

EIF4G3 isoform 3 (UniProt O43432)
Sequence of UniProt O43432 (O43432 whole entry, looked up): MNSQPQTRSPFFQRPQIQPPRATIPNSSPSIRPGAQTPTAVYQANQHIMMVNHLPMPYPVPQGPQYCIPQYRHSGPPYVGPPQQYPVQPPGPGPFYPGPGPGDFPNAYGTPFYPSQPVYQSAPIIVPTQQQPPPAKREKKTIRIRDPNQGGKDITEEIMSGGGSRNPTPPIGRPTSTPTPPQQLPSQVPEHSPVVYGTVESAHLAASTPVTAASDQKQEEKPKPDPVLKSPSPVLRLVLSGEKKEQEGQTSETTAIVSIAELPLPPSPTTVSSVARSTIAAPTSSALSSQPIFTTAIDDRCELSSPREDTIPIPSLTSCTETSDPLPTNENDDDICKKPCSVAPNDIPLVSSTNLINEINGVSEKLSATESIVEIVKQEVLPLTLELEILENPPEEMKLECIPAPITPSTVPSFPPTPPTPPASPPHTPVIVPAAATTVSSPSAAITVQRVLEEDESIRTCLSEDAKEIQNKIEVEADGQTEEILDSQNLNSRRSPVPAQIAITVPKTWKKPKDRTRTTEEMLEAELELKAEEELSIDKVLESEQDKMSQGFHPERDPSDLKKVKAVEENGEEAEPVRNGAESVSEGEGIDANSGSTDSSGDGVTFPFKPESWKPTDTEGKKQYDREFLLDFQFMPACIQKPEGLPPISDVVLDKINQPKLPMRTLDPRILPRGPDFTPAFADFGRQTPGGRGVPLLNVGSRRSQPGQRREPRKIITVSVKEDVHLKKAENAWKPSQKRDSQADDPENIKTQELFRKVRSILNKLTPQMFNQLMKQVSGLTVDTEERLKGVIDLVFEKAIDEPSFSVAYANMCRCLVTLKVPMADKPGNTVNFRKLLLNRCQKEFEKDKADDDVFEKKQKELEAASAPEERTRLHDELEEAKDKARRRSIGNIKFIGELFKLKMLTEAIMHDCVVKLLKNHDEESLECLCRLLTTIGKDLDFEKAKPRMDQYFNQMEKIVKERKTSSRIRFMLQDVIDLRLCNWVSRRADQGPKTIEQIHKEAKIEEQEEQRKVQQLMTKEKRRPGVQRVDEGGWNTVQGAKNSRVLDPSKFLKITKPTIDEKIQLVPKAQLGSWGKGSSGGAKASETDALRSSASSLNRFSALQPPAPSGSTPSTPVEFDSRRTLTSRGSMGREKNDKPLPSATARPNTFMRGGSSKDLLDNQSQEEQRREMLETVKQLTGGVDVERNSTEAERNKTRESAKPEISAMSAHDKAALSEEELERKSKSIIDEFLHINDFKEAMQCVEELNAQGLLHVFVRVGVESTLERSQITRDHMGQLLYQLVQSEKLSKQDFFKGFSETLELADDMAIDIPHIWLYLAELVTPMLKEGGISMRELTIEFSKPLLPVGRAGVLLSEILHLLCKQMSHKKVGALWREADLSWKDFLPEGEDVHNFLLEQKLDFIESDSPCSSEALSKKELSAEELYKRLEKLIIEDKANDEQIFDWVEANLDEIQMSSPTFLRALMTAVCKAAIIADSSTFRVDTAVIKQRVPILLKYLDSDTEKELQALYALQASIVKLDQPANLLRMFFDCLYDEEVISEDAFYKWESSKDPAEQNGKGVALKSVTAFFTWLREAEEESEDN
inactive: [1] -0.076 | [2] -0.038 | [3] -0.018 | [4] -0.016 | [5] -0.019 | [6] 0.04 | [7] 0.519 | [8] -0.056 | [9] 0.031 | [10] -0.025 | [11] -0.15 | [12] 0.063 | [13] 0.002 | [14] 0 | [15] -0.003 | [16] -0.01 | [17] 0.032 | [18] -0.32 | [19] 0.142

E2F4 (UniProt Q16254)
inactive: [1] -0.012 | [2] -0.056 | [3] -0.134 | [4] 0.028 | [5] -0.045 | [6] -0.122 | [7] -0.025 | [8] -0.02 | [9] -0.002 | [10] -0.042 | [11] -0.024 | [12] -0.034 | [13] 0.042 | [14] 0.006 | [15] -0.056 | [16] -0.098 | [17] 0.003 | [18] 0.059 | [19] 0.047 | [20] 0.044

DDX5 (UniProt P17844)
inactive: [1] -0.055 | [2] -0.206 | [3] -0.07 | [4] 0.041 | [5] 0.025 | [6] -0.206 | [7] -0.075 | [8] -0.021 | [9] 0.14 | [10] -0.085 | [11] 0.118 | [12] 0.013 | [13] 0.062 | [14] 0.024 | [15] 0.006 | [16] 0.088 | [17] 0.031 | [18] 0.004 | [19] 0.02 | [20] 0.097

DPP8 (UniProt Q6V1X1)
active: [7] -0.572
inactive: [1] -0.002 | [2] 0.175 | [3] 0.024 | [4] 0.003 | [5] -0.044 | [6] 0.082 | [8] -0.021 | [9] 0.026 | [10] 0.058 | [11] -0.089 | [12] 0.048 | [13] 0.028 | [14] -0.112 | [15] -0.01 | [16] 0.041 | [17] 0.042 | [18] 0.037 | [19] -0.077 | [20] 0.022

EXTL2 (UniProt Q9UBQ6)
Sequence of UniProt Q9UBQ6 (Q9UBQ6 whole entry, looked up): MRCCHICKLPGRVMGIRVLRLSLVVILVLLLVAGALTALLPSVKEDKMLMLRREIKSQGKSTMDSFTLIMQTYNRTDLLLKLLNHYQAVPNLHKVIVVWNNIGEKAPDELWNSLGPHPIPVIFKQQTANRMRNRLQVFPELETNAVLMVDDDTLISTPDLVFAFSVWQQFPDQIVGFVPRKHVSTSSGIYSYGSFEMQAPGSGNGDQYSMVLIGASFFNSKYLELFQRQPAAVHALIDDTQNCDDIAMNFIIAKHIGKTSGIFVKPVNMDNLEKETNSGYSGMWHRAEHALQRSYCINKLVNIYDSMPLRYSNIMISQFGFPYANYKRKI
inactive: [1] 0.157 | [2] 0.036 | [3] -0.122 | [4] -0.136 | [5] -0.072 | [6] -0.145 | [7] 0.001 | [8] 0.052 | [9] -0.08 | [10] 0.13 | [11] 0.051 | [12] -0.023 | [13] -0.147 | [14] -0.121 | [15] -0.144 | [16] -0.094 | [17] 0.075 | [18] 0.123 | [19] 0.05 | [20] -0.111

FADS3 (UniProt Q9Y5Q0)
inactive: [1] 0.035 | [2] 0.037 | [3] -0.051 | [4] -0.061 | [5] 0.026 | [6] 0.048 | [7] 0.024 | [8] -0.079 | [9] 0.02 | [10] 0.026 | [11] -0.067 | [12] -0.151 | [13] -0.062 | [14] 0.007 | [15] 0.005 | [16] -0.036 | [17] 0.04 | [18] 0.168 | [19] 0.097 | [20] 0.168

EXOC5 (UniProt O00471)
inactive: [1] -0.043 | [2] -0.209 | [3] -0.008 | [4] 0.015 | [5] 0.042 | [6] -0.064 | [7] 0.091 | [8] -0.06 | [9] 0.083 | [10] -0.071 | [11] -0.005 | [12] -0.051 | [13] 0.089 | [14] -0.079 | [15] -0.01 | [16] 0.123 | [17] -0.024 | [18] -0.015 | [19] -0.028 | [20] -0.055

DHRS1 (UniProt Q96LJ7)
inactive: [1] -0.074 | [2] 0.153 | [3] -0.018 | [4] 0.022 | [5] 0.375 | [6] -0.007 | [7] 0.031 | [8] 0.392 | [9] -0.116 | [10] -0.116 | [11] 0.159 | [12] 0.061 | [13] 0.448 | [15] -0.025 | [16] 0.115 | [17] 0.494 | [18] -0.113 | [19] 0.096 | [20] 0.009
active: [14] 0.952

EHD2 (UniProt Q9NZN4)
inactive: [1] 0.016 | [2] 0.017 | [3] -0.017 | [4] 0.048 | [5] -0.031 | [6] -0.12 | [7] -0.019 | [8] -0.053 | [9] 0.046 | [10] -0.061 | [11] 0.001 | [12] -0.013 | [13] 0.007 | [14] -0.025 | [15] -0.02 | [16] 0.092 | [17] -0.034 | [18] 0.055 | [19] -0.06 | [20] -0.051

CTNNB1 (UniProt P35222)
active: [2] 1.08
inactive: [1] 0.032 | [3] 0.037 | [4] 0.148 | [5] -0.065 | [6] 0.074 | [7] -0.145 | [8] -0.025 | [9] 0.079 | [10] -0.015 | [11] -0.082 | [12] 0.174 | [13] 0.029 | [14] -0.056 | [15] -0.084 | [16] 0.072 | [17] -0.001 | [18] 0.054 | [19] 0 | [20] -0.2

DCTN1 isoform 4 (UniProt Q14203)
Sequence of UniProt Q14203 (Q14203 whole entry, looked up): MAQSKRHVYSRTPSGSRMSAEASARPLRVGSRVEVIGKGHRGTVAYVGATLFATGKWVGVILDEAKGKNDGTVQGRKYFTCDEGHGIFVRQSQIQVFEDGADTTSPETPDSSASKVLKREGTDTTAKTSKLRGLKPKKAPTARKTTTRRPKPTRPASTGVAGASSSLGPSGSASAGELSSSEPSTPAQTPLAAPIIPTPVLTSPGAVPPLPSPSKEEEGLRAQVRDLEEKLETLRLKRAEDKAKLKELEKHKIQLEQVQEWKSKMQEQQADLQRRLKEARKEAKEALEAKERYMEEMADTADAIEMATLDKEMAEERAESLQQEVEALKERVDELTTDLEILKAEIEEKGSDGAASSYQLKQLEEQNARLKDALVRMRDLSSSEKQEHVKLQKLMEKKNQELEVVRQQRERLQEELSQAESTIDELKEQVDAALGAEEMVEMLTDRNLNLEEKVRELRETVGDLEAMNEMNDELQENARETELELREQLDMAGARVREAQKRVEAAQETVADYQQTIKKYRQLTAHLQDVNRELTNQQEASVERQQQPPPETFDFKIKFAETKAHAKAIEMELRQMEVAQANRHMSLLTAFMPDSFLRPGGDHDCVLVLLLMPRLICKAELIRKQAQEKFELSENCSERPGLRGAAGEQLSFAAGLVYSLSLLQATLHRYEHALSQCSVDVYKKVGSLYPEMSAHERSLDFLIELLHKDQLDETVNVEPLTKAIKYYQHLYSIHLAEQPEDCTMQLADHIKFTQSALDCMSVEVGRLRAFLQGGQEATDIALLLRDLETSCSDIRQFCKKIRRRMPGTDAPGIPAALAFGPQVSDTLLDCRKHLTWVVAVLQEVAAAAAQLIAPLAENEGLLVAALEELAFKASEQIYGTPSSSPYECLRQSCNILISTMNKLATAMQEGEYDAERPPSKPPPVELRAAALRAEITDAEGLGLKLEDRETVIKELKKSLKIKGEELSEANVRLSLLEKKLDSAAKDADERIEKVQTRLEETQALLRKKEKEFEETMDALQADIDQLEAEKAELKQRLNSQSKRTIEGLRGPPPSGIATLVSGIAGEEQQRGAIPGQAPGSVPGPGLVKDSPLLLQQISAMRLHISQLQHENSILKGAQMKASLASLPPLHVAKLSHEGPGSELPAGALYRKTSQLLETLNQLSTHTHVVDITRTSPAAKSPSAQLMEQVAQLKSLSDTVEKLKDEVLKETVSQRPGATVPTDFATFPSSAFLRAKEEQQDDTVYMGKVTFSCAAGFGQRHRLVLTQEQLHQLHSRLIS
inactive: [1] -0.126 | [2] -0.159 | [3] -0.083 | [4] 0.079 | [5] -0.056 | [6] -0.037 | [7] 0.227 | [8] 0.074 | [9] 0.083 | [10] -0.068 | [11] -0.007 | [12] 0.047 | [13] 0.095 | [14] 0.012 | [15] -0.045 | [16] 0.007 | [17] 0.042 | [18] -0.083 | [19] -0.007 | [20] -0.135

EBNA1BP2 (UniProt Q99848)
Sequence of UniProt Q99848 (Q99848 whole entry, looked up): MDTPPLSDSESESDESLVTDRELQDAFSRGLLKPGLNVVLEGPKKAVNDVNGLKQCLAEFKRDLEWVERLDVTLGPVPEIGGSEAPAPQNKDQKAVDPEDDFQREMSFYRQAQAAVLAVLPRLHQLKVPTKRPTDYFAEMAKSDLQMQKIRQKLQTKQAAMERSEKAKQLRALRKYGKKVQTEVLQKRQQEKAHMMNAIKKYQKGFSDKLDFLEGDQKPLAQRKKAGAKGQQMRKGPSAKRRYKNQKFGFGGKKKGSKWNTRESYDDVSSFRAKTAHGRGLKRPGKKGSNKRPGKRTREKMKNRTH
inactive: [1] -0.081 | [2] -0.138 | [3] 0.165 | [4] 0.34 | [5] -0.047 | [6] 0.512 | [7] 0.23 | [8] 0.142 | [9] 0.13 | [10] 0.086 | [11] -0.054 | [12] 0.686 | [13] 0.069 | [14] 0.283 | [15] -0.172 | [16] -0.095 | [17] -0.01 | [18] -0.216 | [19] 0.153 | [20] -0.069

DTNBP1 (UniProt Q96EV8)
inactive: [1] -0.072 | [2] 0.026 | [3] -0.041 | [4] 0.023 | [5] 0 | [6] -0.054 | [7] -0.015 | [8] 0.005 | [9] 0.014 | [10] 0.054 | [11] -0.033 | [12] -0.115 | [13] -0.009 | [14] -0.068 | [15] -0.003 | [16] 0.004 | [17] 0.018 | [18] 0.044 | [19] -0.041 | [20] 0.073

DDX46 (UniProt Q7L014)
Sequence of UniProt Q7L014 (Q7L014 whole entry, looked up): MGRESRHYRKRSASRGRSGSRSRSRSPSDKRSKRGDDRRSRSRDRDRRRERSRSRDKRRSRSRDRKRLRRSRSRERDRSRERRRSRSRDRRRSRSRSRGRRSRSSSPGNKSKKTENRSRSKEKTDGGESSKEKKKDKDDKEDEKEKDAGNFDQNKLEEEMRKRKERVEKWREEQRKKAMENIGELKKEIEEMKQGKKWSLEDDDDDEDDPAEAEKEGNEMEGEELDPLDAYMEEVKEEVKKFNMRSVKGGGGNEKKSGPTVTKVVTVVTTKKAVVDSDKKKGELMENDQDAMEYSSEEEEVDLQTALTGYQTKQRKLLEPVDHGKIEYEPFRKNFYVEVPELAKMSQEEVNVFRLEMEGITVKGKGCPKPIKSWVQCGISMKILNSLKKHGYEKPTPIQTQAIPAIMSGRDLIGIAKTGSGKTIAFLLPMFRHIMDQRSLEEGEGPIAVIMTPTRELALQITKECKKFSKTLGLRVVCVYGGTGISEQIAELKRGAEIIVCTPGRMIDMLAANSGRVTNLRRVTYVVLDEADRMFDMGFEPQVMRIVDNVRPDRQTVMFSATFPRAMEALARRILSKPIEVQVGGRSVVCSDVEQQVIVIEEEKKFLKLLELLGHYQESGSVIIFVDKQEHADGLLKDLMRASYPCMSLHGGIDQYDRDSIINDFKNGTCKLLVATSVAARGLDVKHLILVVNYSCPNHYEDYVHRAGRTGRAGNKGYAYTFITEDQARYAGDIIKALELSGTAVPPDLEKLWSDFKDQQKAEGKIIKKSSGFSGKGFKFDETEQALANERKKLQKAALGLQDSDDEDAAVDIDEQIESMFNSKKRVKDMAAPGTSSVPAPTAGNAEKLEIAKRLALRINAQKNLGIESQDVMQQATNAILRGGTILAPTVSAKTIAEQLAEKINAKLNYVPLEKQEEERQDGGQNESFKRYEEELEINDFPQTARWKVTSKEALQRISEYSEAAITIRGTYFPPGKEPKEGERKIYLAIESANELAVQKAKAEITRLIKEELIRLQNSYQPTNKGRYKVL
inactive: [1] 0 | [2] -0.197 | [3] -0.157 | [4] 0.101 | [5] 0.054 | [6] -0.296 | [7] -0.125 | [8] 0.028 | [9] 0.05 | [10] -0.085 | [11] 0.109 | [12] -0.003 | [13] 0.046 | [14] 0.029 | [15] 0.434 | [16] 0.001 | [17] 0.041 | [18] -0.005 | [19] 0.026 | [20] 0.117

DCAF10 (UniProt Q5QP82)
inactive: [1] 0.09 | [2] 0.021 | [3] -0.011 | [4] -0.094 | [5] -0.018 | [6] -0.009 | [7] -0.083 | [8] 0.007 | [9] 0.052 | [10] 0 | [11] -0.047 | [12] 0.016 | [13] -0.01 | [14] 0.002 | [15] 0.09 | [16] 0.076 | [17] -0.051 | [18] -0.067 | [19] -0.081 | [20] 0.032
